From PubChem
Hits are enriched below; roughly 1.4% of the tested compounds scored in any of these assays.
MCL1 BIM primary: inhibitors of MCL1 binding to BIM-BH3, primary screen, biochemical, fluorescence polarization; Induced myeloid leukemia cell differentiation protein Mcl-1 (Homo sapiens), Q07820; 320,000 compounds, 0.68% hits; AID 2057, 2009; GST-MCL1 / FITC-Bim-BH3 fluorescence polarization; inhibition, % at 10.9 µM;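 active means inhibition above the mean inhibition of all tested compounds plus 3 SD, set per campaign, cut at about 40% in these data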;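 further: 0% = DMSO wells and 100% = unlabeled Bim-BH3 peptide control; higher means more loss of mP so more displacement of Bim peptide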
Target sequence (Q07820 whole entry, looked up): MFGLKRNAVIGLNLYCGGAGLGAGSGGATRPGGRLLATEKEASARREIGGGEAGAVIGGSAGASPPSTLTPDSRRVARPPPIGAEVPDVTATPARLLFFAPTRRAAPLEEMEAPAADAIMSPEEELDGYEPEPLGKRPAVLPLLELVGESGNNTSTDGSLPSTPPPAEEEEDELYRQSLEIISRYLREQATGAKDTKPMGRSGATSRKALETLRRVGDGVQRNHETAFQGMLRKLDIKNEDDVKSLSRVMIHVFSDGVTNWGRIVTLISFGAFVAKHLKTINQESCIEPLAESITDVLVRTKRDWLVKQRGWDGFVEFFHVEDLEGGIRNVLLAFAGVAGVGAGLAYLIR
MEX-5 binding: MEX-5 zinc finger RNA-binding disruptors – biochemical, C. elegans, fluorescence polarization, MLPCN library, primary screen; MEX-5/FITC-TCR2 RNA binding; active compounds read low; activity score (negative = inhibition of binding), % at 10 µM; Zinc finger protein mex-5 (Caenorhabditis elegans), Q9XUB2; 300,000 compounds, 0.38% hits;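 active means inhibition past about -25% in most replicates, and total fluorescence under double the plate's negative control median, limit read from the data; inconclusive means replicates evenly split on the limit, or fluorescence at least double controls; inactive means too little inhibition in most replicates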;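 further: 0% = DMSO and -100% = 5 µM competing unlabeled TCR2 RNA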
GLD-1 TGE inh: GLD-1/TGE RNA complex disruptors, primary screen, biochemical, fluorescence polarization; Female germline-specific tumor suppressor gld-1 (Caenorhabditis elegans), Q17339; inhibition, % at 5.96 µM; 320,000 compounds, 0.44% hits; purified GLD-1 + fluorescein TGE RNA;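 active means percent inhibition above a per-plate cutoff, the plate mean of test compounds plus 3 SD, cut at about 30% in these data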;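 further: 0% = DMSO wells with GLD-1 and probe and 100% = wells lacking GLD-1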
Bcl-xL primary: inhibitors of human Bcl-xL, primary screen, biochemical, fluorescence polarization, HTS; GST-Bcl-xL / FITC-Bim BH3 peptide fluorescence polarization; 320,000 compounds, 0.7% hits; inhibition, % at 10.9 µM; Bcl-2-like protein 1 (Homo sapiens), Q07817;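 active means inhibition above the mean of all tested compounds plus 3 SD, cutoff set per campaign, cut at about 30% in these data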;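 further: 0% = DMSO wells and 100% = unlabeled Bim-BH3 peptide competitor; inhibitors lower millipolarization by displacing the labeled peptide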
EBV gp42 block: Epstein-Barr virus gp42 inhibitors, primary screen, biochemical, uHTS, fluorescence polarization. Glycoprotein 42 (Epstein-Barr virus (strain AG876)), Q1HVG2. Fluorescence polarization binding assay, mP read-out. inhibition, % (tested at 21.74 µM). 220,000 compounds, 0.42% hits. AID 1085, 2008; in the data active means inhibition above about 50%
Target sequence (Q1HVG2 whole entry, looked up): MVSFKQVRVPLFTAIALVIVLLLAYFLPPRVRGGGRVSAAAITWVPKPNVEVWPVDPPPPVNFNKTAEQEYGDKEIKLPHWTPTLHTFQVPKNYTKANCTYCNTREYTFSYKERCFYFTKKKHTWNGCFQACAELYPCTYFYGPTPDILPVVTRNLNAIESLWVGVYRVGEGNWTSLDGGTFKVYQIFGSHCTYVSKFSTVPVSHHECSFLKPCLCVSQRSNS
eLon inh: inhibitors of E. coli Lon protease, primary screen, biochemical, fluorescence polarization; inhibition, % at 7.94 µM; 360,000 compounds, 0.42% hits; purified E. coli Lon protease; P0A9M0; in the data active means inhibition above about 13%, passing the limit was not always enough;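 further: 0% = enzyme with probe and DMSO and 100% = no enzyme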
BCLXL inh confirm: Bcl-xL inhibitors blocking Bim BH3 binding, confirmation, counter-screen for MCL1 inhibitor project, biochemical, fluorescence polarization. shares compounds with MCL1 BIM primary. GST-Bcl-xL / FITC-Bim BH3 peptide FP binding. inhibition, % at 10.9 µM. 1,700 compounds, 54% hits. AID 2166, 2009;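 active means inhibition above a cutoff equal to the mean inhibition of all tested compounds plus 3 SD, cut at about 30% in these data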;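 further: 0% = DMSO wells and 100% = unlabeled Bim BH3 control peptide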
MCL1 inh confirm: inhibitors of MCL1 binding to BIM-BH3, confirmation, biochemical, fluorescence polarization, triplicate. shares compounds with MCL1 BIM primary. GST-MCL1 / FITC-Bim-BH3 fluorescence polarization. inhibition, % at 10.9 µM. 1,700 compounds, 61% hits. AID 2168, 2009;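 active means inhibition above the average of all tested compounds plus 3 SD, cut at about 40% in these data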;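 further: 0% = DMSO wells and 100% = unlabeled Bim-BH3 control peptide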
GLD1 RNA confirm: GLD-1/TGE RNA binding inhibitors, retest, confirmation, biochemical, fluorescence polarization, triplicate | 550 compounds, 10% hits | GLD-1/FL-TGE RNA fluorescence polarization | inhibition, % at 5.96 µM | shares compounds with GLD-1 TGE inh;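 active means average inhibition across triplicates above the hit cutoff set in the primary screen, cut at about 32% in these data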;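 further: 0% = GLD-1 with RNA probe and DMSO and 100% = wells lacking GLD-1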
eLon confirm: E. coli Lon protease inhibitor retest, confirmation, biochemical, fluorescence polarization. 1,400 compounds, 31% hits. inhibition, % at 7.94 µM. AID 602230, 2012. shares compounds with eLon inh. purified E. coli Lon; in the data active means inhibition above about 16%;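 further: 0% = enzyme with probe and DMSO and 100% = no enzyme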
* hit, by the source's call; ? = inconclusive; · = not tested or not shown; + = active, no number.

SMILES	MCL1 BIM primary	MEX-5 binding	GLD-1 TGE inh	Bcl-xL primary	EBV gp42 block	eLon inh	BCLXL inh confirm	MCL1 inh confirm	eLon confirm	others
O=S(=O)(c1ccc(OC(F)(F)F)cc1)N1CCCC(N2CCOCC2)C1 (stereo not given)	8.2	-1.6	-1.2	6.2	·	-7.1	·	·	·
Nc1cc2c3c(cccc3c1)C(=O)N(CCN1CCCC1)C2=O	144.8*	-28.1*	35.6*	124.6*	94.6*	93.7*	98.7*	131.7*	82.1*
CCOC(=O)C1CCN(C(=O)c2cc(COc3ccc(F)cc3F)on2)CC1	-2.7	2.0	4.8	4.0	·	-17.6	·	·	·
Cc1nc(C)c(NC(=O)N2CCc3ccccc32)cc1NC(=O)N1CCc2ccccc21	3.8	1.5	-2.7	9.4	-0.6	3.9	·	·	·
O=C(Nc1nc2ccccc2s1)C1c2ccccc2Oc2ccccc21	7.0	0.8	0.2	1.7	-15.9	-12.9	·	·	·
COCCN1CN(S(=O)(=O)c2ccccc2)c2nc3ccccc3nc21	55.3*	1.7	58.7*	62.0*	20.3	26.0*	30.5*	43.3*	-22.4	GLD1 RNA confirm=13.3
CCN1CCn2c3c(c4cc(Cl)ccc42)CCCC31 (stereo not given)	-4.7	-0.8	6.5	4.2	-8.4	3.5	·	·	·
CCN1C(=O)/C(=C2/C=Cc3cc(C)ccc3N2CC)N(C)C1=S	8.7	-2.1	-2.5	-5.5	-17.5	3.6	·	·	·
Cc1n[nH]c(C)c1N1C(=O)c2cccc3c(N4CCCCCC4)ccc(c23)C1=O	+	-52.5*	+	+	193.1*	68.8*	183.7*	+	-48.1
O=C(Oc1ccc2c(c1)O/C(=C\c1ccncc1)C2=O)c1ccccc1	93.1*	-9.6	75.4*	80.6*	-1.8	24.4*	23.2	54.2*	31.6*
O=C(O)c1cccc(S(=O)(=O)Nc2ccc([N+](=O)[O-])cc2O)c1	1.6	-16.1	-4.4	8.7	-10.0	10.2	·	·	·
CCN(CC)CCN1C(=O)c2cccc3cc(N)cc(c23)C1=O	157.7*	-68.6*	72.0*	123.6*	101.2*	+	128.1*	166.2*	52.7*
Cc1ccc(-c2nc(-c3ccncc3)no2)cc1Cl	2.6	0.2	-2.9	0.8	·	6.9	·	·	·
CC(C)Cn1c(NCCN(C)C)nc2c1c(=O)[nH]c(=O)n2C	-0.5	-0.3	3.7	3.4	2.8	23.8*	·	·	0.8
COc1ccc(-c2onc3ccc(Br)cc23)cc1	131.8*	-13.0	97.1*	112.6*	127.4*	39.0*	111.3*	133.9*	86.3*
O=C(Nc1ccc2c(c1)OCCO2)c1ccccc1F	1.2	-2.0	3.3	6.9	-33.1	-9.3	·	·	·
O=C(CCN1C(=O)/C(=C\C=C\c2ccccc2)SC1=S)Nc1cccc(C(=O)O)c1	27.6	-0.1	-2.1	12.8	·	-34.7	·	·	·
CC[C@@]1(O)C(=O)OCc2c1cc1n(c2=O)Cc2cc3c(CN(C)C)c(O)ccc3nc2-1	+	?	+	+	·	+	+	+	+
Cc1ccc(C(=O)N/C(=C/c2ccco2)C(=O)Nc2cccc(C(=O)O)c2)cc1	11.4	-1.2	18.8	16.1	·	·	·	·	·
O=Cc1c(N2CCN(CCO)CC2)nc2ccccn2c1=O	68.9*	-8.1	41.4*	60.2*	·	40.6*	54.5*	76.6*	-5.5	GLD1 RNA confirm=8.2
Cc1cc2ncn(-c3ncccc3[N+](=O)[O-])c2cc1C	101.7*	-8.8	79.5*	85.5*	·	24.7*	22.9	34.0	1.0
O=C1NC(Cc2ccccc2)c2nc3ccc(Cl)cc3c(=O)n2-c2ccc(Cl)cc21 (stereo not given)	7.6	·	0.0	4.7	·	·	·	·	·
CCc1cc2c(SCC#N)ncnc2s1	3.4	0.4	-4.2	-2.7	-14.8	10.5	·	·	·
COC(=O)CCCC1=CC2=C(c3ccccc3)C(=O)C(C)(OC(=O)C3CCCC3)C(=O)C2=CN1Cc1ccco1 (stereo not given)	10.1	-4.8	10.5	14.0	25.0	-2.1	·	·	·
Cc1ccc(N2CCOCC2)c2c1C(=O)c1ccccc1C2=O	0.5	-2.5	2.5	2.1	-8.4	-7.3	·	·	·
SMILES	MCL1 BIM primary	MEX-5 binding	GLD-1 TGE inh	Bcl-xL primary	EBV gp42 block	eLon inh	BCLXL inh confirm	MCL1 inh confirm	eLon confirm	others
CCCCn1c(=O)[nH]c2nc3cc(NC(C)=O)ccc3nc2c1=O	58.5*	-11.9	53.5*	61.0*	78.5*	34.5*	75.3*	94.8*	33.2*	GLD1 RNA confirm=102.5*
N#Cc1cccc(NC(=O)CSc2ccc3c4c(cccc24)C(=O)c2ccccc2-3)c1	75.2*	1.4	61.3*	72.8*	107.3*	22.0*	185.4*	182.6*	94.3*
COc1ccc2c3c(cccc13)C(=O)N(O)C2=O	69.2*	-0.8	27.6	68.9*	75.4*	37.7*	67.0*	77.0*	86.7*
CCOc1ccccc1N1CCN(C(=O)c2c(-c3c(F)cccc3Cl)noc2C)CC1	1.1	-1.3	3.3	5.1	·	-15.3	·	·	·
Cc1ccccc1N1C(=O)c2cccc3c(N(C)CCO)ccc(c23)C1=O	+	?	166.6*	181.1*	125.9*	124.3*	121.1*	157.1*	83.9*
Cn1c(=O)c2[nH]c(-c3ccccc3Cl)c(O)c2n(C)c1=O	134.0*	-13.1	151.8*	114.7*	65.1*	138.8*	48.6*	77.2*	13.3
COC(=O)c1ccc2c(c1)SC1=C(CCCC1=O)N2	176.8*	-2.0	96.2*	148.5*	145.5*	34.9*	118.2*	161.0*	100.3*	GLD1 RNA confirm=47.9*
COc1ccccc1C(=O)NC(=O)COC(=O)CNC(=O)c1ccccc1	-4.9	0.7	0.8	2.9	·	-0.6	·	·	·
